# Measured values as given in PubChem BioAssay AID720507 (National Center for Advancing Translational Sciences (NCATS), 2013).
# Among all 2,300 compounds or so, about 140 (6.1%) were called active. About 18% were inconclusive and are not listed. The call rests on the fitted dose curve; in most records, active means well fitted activation curve with a large enough effect; inconclusive means small, poorly fitted or top-dose-only effect; inactive means flat fitted curve, though single readings scatter. A selection follows. Entries that show only a call come without a potency.
# Target: D(2) dopamine receptor (Homo sapiens) (UniProt P14416)
# Experiment: qHTS of D3 Dopamine Receptor Agonist: D2 Dopamine Receptor B-arrestin Agonist Counterscreen; further: nearly all actives have a fitted effect of over 70% in size
# Conditions: DiscoveRx PathHunter D2 beta-arrestin, luminescence, 90 min; series mostly up to 76.9 µM
# Description: D3 DARs represent a very important target for the treatment of several neuropsychiatric disorders. Indeed, one of the most promising therapeutic applications for the D3 DAR is in the area of addiction and related disorders. […] These findings have been observed with a number of addictive substances including cocaine, amphetamine, nicotine, and alcohol. […] Increased D3 DAR activity can thus lead to neuroprotective and neurorestorative actions in the CNS. […] This assay is used to profile the activity of the identified D3 dopamine receptor agonist against the D2 dopamine receptor. Greater than 10% of the maximum dopamine agonist response is desired for this assay. NIH Molecular Libraries Probe Production Centers Network [MLPCN] NIH Chemical Genomics Center [NCGC] MLPCN Grant: NS064831 Assay Submitter (PI): David Sibley
# DiscoveRx D2 cells were thawed from frozen stock and seeded at 2,100 cells/ 3 uL/well media (DiscoveRx Plating Reagent 2) with MultiDrop Combi dispenser (Thermo Scientific, Logan, UT) onto white tissue culture treated 1536-well Aurora plates (Brooks Automation, Chelmsford, MA) and allowed to attach overnight at 37 deg C, 5% CO2. Next, 23 nL/well of compound solutions in DMSO were added with a pintool transfer (Kalypsis, San Diego, CA). […] The rest of the plate was dispensed with buffer only, 1 uL/well as well. The cells were stimulated by compounds or dopamine control for 90 minutes at 37 deg C, 5% CO2, after which 1.5 ul/well of DiscoveRx detection reagent was added with BioRAPTR FRD dispenser. The detection reagent was prepared by mixing of Galacton Star Substrate, Emerald II solution and PathHunter buffer (supplied by the assay kit) together at 1:5:19 proportion accordingly just prior to dispensing. The plates were incubated at ambient temperature for 1 hour and then the luminescent signal was read on ViewLux plate reader (PerkinElmer, Waltham, MA).
# Potency means the concentration at half of the fitted maximal effect.
# D(2) dopamine receptor (Homo sapiens), sequence (P14416 whole entry, looked up): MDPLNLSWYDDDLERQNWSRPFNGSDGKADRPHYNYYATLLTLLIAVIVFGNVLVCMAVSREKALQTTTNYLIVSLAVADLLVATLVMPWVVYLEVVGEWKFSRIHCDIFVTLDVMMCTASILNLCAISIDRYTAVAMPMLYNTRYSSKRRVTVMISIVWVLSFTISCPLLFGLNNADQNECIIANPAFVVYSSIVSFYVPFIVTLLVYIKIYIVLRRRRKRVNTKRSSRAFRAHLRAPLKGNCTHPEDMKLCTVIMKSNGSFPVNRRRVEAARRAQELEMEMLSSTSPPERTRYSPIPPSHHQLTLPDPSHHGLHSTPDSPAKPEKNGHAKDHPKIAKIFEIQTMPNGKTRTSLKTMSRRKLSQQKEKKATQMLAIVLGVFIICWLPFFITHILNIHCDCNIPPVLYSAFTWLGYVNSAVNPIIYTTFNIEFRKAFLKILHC
row,SMILES,Potency
1,CC(C)c1ccc(OCC(O)CN2CCN(c3ccccn3)CC2)cc1 (stereo not drawn),39.8 µM (active)
2,Cc1ccc(S(=O)(=O)N2CC(O)C[C@H]2C(=O)OCC(=O)Nc2ccc(N3CCOCC3)cc2)cc1C (stereo partly drawn),inactive
3,O=C1c2ccccc2S(=O)(=O)N1CC(O)Cn1c2ccccc2c2ccccc21 (stereo not drawn),inactive
4,OCC1(Cc2ccccc2)CCN(Cc2cc3ccccc3o2)CC1,25.1 µM (active)
5,O=C1c2cccc3cccc(c23)N1CN1CCN(c2ccccn2)CC1,inactive
6,CCCN(CC(=O)Nc1ccccc1C)C(=O)c1ccc2[nH]c3c(c2c1)CC(C)CC3 (stereo not drawn),inactive
7,O=C(CN1CCN(S(=O)(=O)c2cc(Cl)ccc2Cl)CC1)c1ccc(O)c(O)c1,inactive
8,O=C(Nc1cccc(-c2nc3ccccc3[nH]2)c1)c1ccc(C(=O)Nc2cccc(-c3nc4ccccc4[nH]3)c2)cc1,inactive
9,COc1ccc([C@H]2CC(=O)C=C(c3ccc(CO)cc3)C2)cc1,inactive
10,CS/C(=C\C(=O)c1ccco1)Nc1ccccc1Cl,inactive
11,CC(C)(C)C(=O)OCc1nc(-c2ccc(O)c(O)c2)cs1,28.2 µM (active)
12,COc1ccc(NC(C)=O)cc1NC(=O)CN1CCN(c2ccccn2)CC1,inactive
13,O=C(C1CC(=O)N(c2ccc(F)cc2)C1)N1CCN(c2ccccc2)CC1 (stereo not drawn),inactive
14,CCOC(=O)[C@H]1[C@H]2COc3ccc(C)cc3[C@@H]2N2C(=O)CN(Cc3ccc(F)cc3)C(=O)[C@@]12C,inactive
15,CNC(=O)NC(=O)C(C)N1CCN(C/C=C/c2ccccc2)CC1 (stereo not drawn),inactive
16,COc1ccc([C@H]2CC(=O)C=C(c3ccc(OC(F)(F)F)cc3)C2)cc1OC,inactive
17,O=C(COc1coc(CN2CCN(c3ccccc3)CC2)cc1=O)Nc1ccccc1F,inactive
18,O=C(NC(=O)c1ccccc1)Nc1ccccc1O,inactive
19,CN1CCC(CN)(N2CCN(c3ccccc3)CC2)CC1,inactive
20,NS(=O)(=O)c1ccc(CCNC(=O)NC2CCCCC2)cc1,inactive
21,NS(=O)(=O)c1ccc(CCNS(=O)(=O)c2cccc3cccnc23)cc1,inactive

row,SMILES,Potency
1,CCC(=O)Nc1ccc2c(c1)nc(CCN1CCN(c3ccccn3)CC1)n2C,inactive
2,C/C(=N\NC(=S)NC1CCCCC1)c1ccc(C)o1,inactive
3,O=c1cc(CCl)nc2scc(-c3ccccc3)n12,inactive
4,Cn1c(=O)c(=O)n(C)c2cc(S(=O)(=O)NCCN3CCN(c4ccccc4F)CC3)ccc21,inactive
5,Cc1cccc(C)c1NC(=O)CNC(=O)c1ccc2c(c1)OCCO2,inactive
6,CC(=O)OC(C)C[N+](C)(C)C (stereo not drawn),inactive
7,COc1ccc(N2CCN(Cc3cc(=O)oc4ccc5ccccc5c34)CC2)cc1,inactive
8,Cc1cc(C)n2nc(C(=O)N3CCN(Cc4ccc5c(c4)OCO5)CC3)nc2n1,inactive
9,Nc1nonc1-n1nnc(C(=O)N/N=C/c2ccc(Cl)cc2)c1-c1ccc2c(c1)OCO2,inactive
10,CN1CCN(S(=O)(=O)c2cccc(C(=O)Nc3sccc3C#N)c2)CC1,inactive
11,c1ccc(-c2cnc(CN3CCN(c4ccccc4)CC3)o2)cc1,inactive
12,CC(=O)C[C@@H](O)CC(=O)[C@H]1OC(=O)CCCCCCc2ccccc21,inactive
13,O=C(c1c(F)cccc1F)N1CCN(S(=O)(=O)c2ccc3c(c2)OCCO3)CC1,inactive
14,CNCC(O)c1ccc(O)c(O)c1 (stereo not drawn),17.8 µM (active)
15,OCC[C@H]1C[C@H](O)[C@@H](O)[C@]2(Cc3ccccc3CO2)O1,inactive
16,O=C(c1ccc2c(c1)OCCO2)C1CCN(S(=O)(=O)c2cccc(F)c2)CC1,inactive
17,COC(c1ccccc1)c1nnc(CCC(=O)N2CCN(CCOc3ccccc3)CC2)o1 (stereo not drawn),inactive
18,O=S(=O)(c1ccc(F)cc1)N1CC=C(c2ccccc2)CC1,inactive
19,COc1ccc(S(=O)(=O)N2CCSCC2)cc1,inactive
20,COc1ccc(CC(NC(C)=O)C(=O)N2CCN(C(=O)Nc3cccc(Cl)c3)CC2)cc1OC (stereo not drawn),inactive
21,O=C(CCN1CCN(C/C=C/c2ccccc2)CC1)Nc1ccccc1Cl,inactive

row,SMILES,Potency
1,O=C(CSC1CC(=O)N(CCc2ccccc2)C1=O)Nc1ccc(Cl)cc1 (stereo not drawn),inactive
2,CCC(=O)c1ccc(OCC(=O)Nc2ccc(N3CCCCC3)cc2)cc1,inactive
3,CC[C@H](C)C(=O)N[C@H]1CCCN1C(=O)/C=C/c1ccccc1,inactive
4,O=C(O[C@H]1[C@H](Cc2ccccc2)NS(=O)(=O)[C@H]2C[C@@H]3C=C[C@]12O3)c1ccc([N+](=O)[O-])cc1,inactive
5,Cc1ccc(O)c(-c2cc(C(=O)Nc3c(C)n(C)n(-c4ccccc4)c3=O)[nH]n2)c1,inactive
6,CCC(=O)Nc1ccc(C(=O)N2CCN(C(=O)c3ccco3)CC2)cc1,inactive
7,Cc1c(C(=O)Nc2cccc(-c3nnc4n3CCCCC4)c2)oc2ccccc12,inactive
8,CC(C)c1ccc2c(c1)c(SC(C)(C)C)c(CC(C)(C)C(=O)O)n2Cc1ccc(Cl)cc1,inactive
9,CC1(C)CC(=O)C=C(c2ccc3ncccc3c2)C1,inactive
10,CCN(CCCNC(=O)c1ccc2c(c1)NC(=O)CN2C)c1cccc(C)c1,inactive
11,O=C(Nc1cccnc1Cl)c1cc(-c2cccc(Cl)c2)on1,inactive
12,O=C(Nc1ccc(F)cc1F)N1CCCN(CCOc2ccccc2)CC1,inactive
13,O=c1oc(-c2ccccc2NS(=O)(=O)c2ccc(Cl)cc2)nc2ccccc12,inactive
14,Cc1n[nH]c(C)c1S(=O)(=O)N1CCCC(C(=O)NCC2COc3ccccc3O2)C1 (stereo not drawn),inactive
15,Cc1cnc(C(=O)N2CCCC(N3CCN(c4ccccc4F)CC3)C2)cn1 (stereo not drawn),inactive
16,O=C(NC1CCCCC1)c1ccc2c(=O)n(CC3CCCO3)c(=O)[nH]c2c1 (stereo not drawn),inactive
17,O=C(CCN1CCN(c2ccccc2)CC1)NNC(=S)Nc1ccccc1,inactive
18,O=C(CN1CCN(c2ccccn2)CC1)NC1CCCCC1,inactive
19,COc1cc(OC)c(-n2cc(-c3ccc(Cl)cc3)[nH]c2=O)cc1Cl,inactive
20,CN(CCO)S(=O)(=O)c1ccc2c(c1)C(=O)c1cc(S(=O)(=O)N(C)CCO)ccc1-2,inactive
21,O=C(Cc1csc(Nc2nc(=S)[nH]c3ccccc23)n1)NCCCN1CCN(c2cccc(Cl)c2)CC1,inactive
